Measurements: PubChem BioAssay (NCI)
This is part of a sample that, as a whole, favours compounds with a hit. Of some 79,000 tested, about 15% had one in any assay. No stated cut-off is given here; in the data, active means growth inhibition above about 70%; inactive means the rest.

Assays:
[1] = NCI Yeast Anticancer Drug Screen. Data for the rad50 strain (AID 155);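 further: 0% = growth of vehicle-only cultures of the same strain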; conditions: S. cerevisiae rad50 strain growth inhibition; at 50.0 µM; hits give high values
How it was run: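 Inhibition values express reduced yeast growth in compound-treated cultures relative to vehicle-treated controls.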

[2] = NCI Yeast Anticancer Drug Screen. Data for the mec2-1 strain (AID 157); conditions: S. cerevisiae mec2-1 strain, at 50.0 µM, hits give high values
How it was run: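 mec2-1 yeast strain, carrying an alteration in DNA damage repair or cell cycle control, was exposed to compounds; growth inhibition was measured relative to vehicle-treated controls.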

[3] = NCI Yeast Anticancer Drug Screen. Data for the sgs1 mgt1 strain (AID 161);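 further: 0% = growth of cultures given vehicle only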; conditions: S. cerevisiae sgs1 mgt1 strain, at 50.0 µM, hits give high values
How it was run: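 Percent growth inhibition was derived by comparing compound-exposed mutant yeast with vehicle-exposed cultures. The strain carries alterations in DNA damage repair.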

[4] = NCI Yeast Anticancer Drug Screen. Data for the cln2 rad14 strain (AID 165);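 further: 0% = growth equal to vehicle treated cultures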; conditions: S. cerevisiae cln2 rad14 strain, at 50.0 µM, hits give high values
How it was run: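 Yeast carrying cln2 and rad14 alterations (cell cycle control and DNA damage repair) were exposed to compounds. Growth inhibition was measured against vehicle-treated controls.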

[5] = NCI Yeast Anticancer Drug Screen. Data for the bub3 strain (AID 167); conditions: S. cerevisiae bub3 mutant strain, at 50.0 µM, hits give high values
How it was run: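 Steps: expose the mutant yeast strain to compound; grow alongside vehicle-treated cultures; measure growth; express inhibition against the vehicle cultures.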

[6] = NCI Yeast Anticancer Drug Screen. Data for the mlh1 rad18 strain (AID 175); conditions: S. cerevisiae mlh1 rad18 strain growth inhibition; at 50.0 µM; hits give high values
How it was run: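 Growth inhibition of the yeast strain was measured after compound exposure and expressed relative to vehicle-treated controls. The strain carries defined defects in DNA damage repair.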

Measured: growth inhibition

O=C(O)CN(CCCCN(CC(=O)O)CC(=O)O)CC(=O)O
inactive: [1] -6.8% | [2] -15.8% | [3] 9.3% | [4] -66.5% | [5] 16.4% | [6] -21.2%

N#CC(C(=O)C(=O)Nc1cccc(C(F)(F)F)c1)c1cccc(Cl)c1 (stereo unspecified)
inactive: [1] 19.1% | [2] 11.4% | [3] 14.8% | [4] 12.2% | [5] 19.6% | [6] 28.9%

COc1cccc(/C=N/O)c1OC
inactive: [1] 6.75% | [2] 4.25% | [3] 2.6% | [4] 8.55% | [5] -1.85% | [6] 2%

Cc1ccc(-c2nc3scc(C)n3n2)cc1
inactive: [1] 0.85% | [2] 6.6% | [3] -4.5% | [4] -29% | [5] 7.65% | [6] 8.85%

O=c1[nH]c2cccnc2c(=O)n1O
inactive: [1] -6.5% | [2] -8.7% | [3] -7.35% | [4] -39.8% | [5] 12.2% | [6] -5.5%

CCOC(=O)CNC(=O)CNC(=O)CNC(=O)CN
inactive: [1] 0.1% | [2] 2.5% | [3] 15.8% | [4] -20.4% | [5] -3.85% | [6] -16.6%

C1=CCOCOC1
inactive: [1] -2.35% | [2] -24.4% | [3] -2.35% | [4] -8% | [5] -8.95% | [6] -38.1%

O=C(Nc1ccc(Cl)cc1)Nc1nnc2nc(C3(c4nc5nnc(NC(=O)Nc6ccc(Cl)cc6)n5[nH]c4=O)CCCC3=O)c(=O)[nH]n12
inactive: [1] -23.3% | [2] -19.5% | [3] -11.7% | [4] -32.2% | [5] 10.9% | [6] -2.75%

CC(=O)N(C)C
inactive: [1] -9.9% | [2] -2.05% | [3] 12.9% | [4] 6% | [5] -2.3% | [6] -6.5%

Cc1sc2nc3n(c(=O)c2c1C)N=C(c1ccc(Cl)cc1)CS3
inactive: [1] 6.6% | [2] -11.2% | [3] -6.65% | [4] 9.2% | [5] -0.8% | [6] -16.2%

N#C/C(=C\c1ccccc1)C(NO)Nc1ccccc1 (stereo unspecified)
inactive: [1] -31.1% | [2] -10.2% | [3] -1.4% | [4] 0.05% | [5] 6.65% | [6] -14.8%

COC1=Cc2nc3ccccc3nc2OC1(C)C
inactive: [1] -13.2% | [2] 3.15% | [3] 10.6% | [4] -16.4% | [5] 17.8% | [6] 3.75%

CN1C(=O)C(O)C[C@@H]1c1ccc(F)cc1 (stereo partly specified)
inactive: [1] -5% | [2] 6.8% | [3] 12.7% | [4] 16.6% | [5] -0.25% | [6] -30.4%

N#C/C(=C/O)c1ccccc1
inactive: [1] 1.65% | [2] 4.4% | [3] -0.75% | [4] 3.1% | [5] 5.6% | [6] -13.7%

CCCCCCCCCCCCSC1=CC(=O)C(SCCCCCCCCCCCC)=CC1=O
inactive: [1] -15.8% | [2] -6.55% | [3] -5.6% | [4] -13.2% | [5] -4.5% | [6] -34.1%

N#C/C(=C1\SC(N=Nc2ccc(Cl)cc2)C(=O)N1c1ccccc1)c1nc2ccccc2[nH]1 (stereo unspecified)
inactive: [1] 6.6% | [2] 6.05% | [3] 6.75% | [4] -40.9% | [5] 3.05% | [6] -5.05%

CCCNC(=S)/N=C/c1c(O)c2ccccc2[nH]c1=O
inactive: [1] -40% | [2] -44.6% | [3] -11.7% | [4] 12.3% | [5] 6.8% | [6] -13.6%

COC(=O)C(=O)C(C(=O)C(=O)Nc1nc(=S)[nH][nH]1)c1nc2ccc([N+](=O)[O-])cc2[nH]c1=O (stereo unspecified)
inactive: [1] 36% | [2] 20.6% | [3] 11.1% | [4] -17.6% | [5] 22.4% | [6] 18.9%

Cc1nc2cc(N)c(Cl)cc2[nH]1
inactive: [1] -6.5% | [2] 14.8% | [3] 9.95% | [4] -7.15% | [5] 10.5% | [6] -0.6%

CC1CCCCN1Cc1ccccc1COC(=O)c1cccc(Br)c1 (stereo unspecified)
inactive: [1] 32.5% | [2] -1.65% | [3] 43.3% | [4] -16.9% | [5] 16.1% | [6] 2.4%

CC12CCC3c4ccc(OC(=O)c5ccc([N+](=O)[O-])cc5)cc4CCC3C1CCC2=O (stereo unspecified)
inactive: [1] 13.8% | [2] -6.95% | [3] -6.45% | [4] 5.75% | [5] -0.65% | [6] -1.75%

CC(CC(=O)O)C(C)(C#N)C(=O)O (stereo unspecified)
inactive: [1] 1.8% | [2] 1.4% | [3] 2.8% | [4] -41.5% | [5] 0.05% | [6] -4.95%

CCOC(=O)c1ccc(N=Nc2c(N)nc(N)nc2N)cc1
inactive: [1] -10.4% | [2] 10.3% | [3] -1.7% | [4] -61.4% | [5] -0.15% | [6] -11%

CCCCCCCCCCCCCCCCCCOC(=O)c1cccnc1
inactive: [1] 23.1% | [2] 10.3% | [3] 15.8% | [4] 20.7% | [5] 23.8% | [6] 27.3%

COc1cc(OC)c(C2CC(C)(O)Oc3cc4c(cc32)OCO4)c(OC)c1 (stereo unspecified)
inactive: [1] 17.4% | [2] 3.8% | [3] 26.9% | [4] 3.9% | [5] 22.1% | [6] 11.8%

CC(=O)Cc1ccc([N+](=O)[O-])cc1
inactive: [1] -0.1% | [2] -9.25% | [3] -15.9% | [4] -41.7% | [5] 4.15% | [6] 12.2%

O=S(=O)(O)c1cc(S(=O)(=O)O)c2c(N=Nc3cccc4ccccc34)c(O)ccc2c1
inactive: [1] 0.8% | [2] -9.25% | [3] -35.5% | [4] -18.1% | [5] -35.9% | [6] 1.55%

Cc1ccc(=O)n(Cc2ccccc2)n1
inactive: [1] -8.25% | [2] -31.9% | [3] -11.8% | [4] 21.1% | [5] -12.2% | [6] 2.75%

CC(=O)/C(=C/N1CCNC1=S)C(=O)Nc1ccc(Cl)cc1
inactive: [1] -34.5% | [2] -24% | [3] -39.6% | [4] 0.2% | [5] -39.2% | [6] -26.3%

N#C/C(=C(/Cc1ccc(F)cc1)NP(=O)(c1ccccc1)c1ccccc1)c1ccc(F)cc1
inactive: [1] 10.9% | [2] -3.7% | [3] -10.4% | [4] 0.8% | [5] 2.6% | [6] -2.35%

N#C/C(=C\c1c2ccccc2c(Cl)c2ccccc12)C(N)=S
inactive: [1] 34.2% | [2] 24.9% | [3] 45.1% | [4] 7.55% | [5] 15.4% | [6] 24.4%

COc1ccc(C2C/C(=N/O)c3ccccc3O2)cc1 (stereo unspecified)
inactive: [1] 16.6% | [2] -7.85% | [3] 5.85% | [4] -93.6% | [5] -7.75% | [6] 10.1%

O=C1Cn2c(cc(=O)c3ccccc32)O1
inactive: [1] 37.5% | [2] 13.6% | [3] 5.9% | [4] -9.35% | [5] 9.8% | [6] 14.8%

CC1=CC[P+](Cc2ccccc2)(c2ccccc2)C1 (stereo unspecified)
inactive: [1] -25.4% | [2] 14.7% | [3] 22.2% | [4] 4.35% | [5] 8.2% | [6] 8.8%

COc1cc(NC=C2C(=O)OC(C)(C)OC2=O)c(OC)c(C)c1OC
inactive: [1] 1.25% | [2] -27.1% | [3] -10.1% | [4] 0.5% | [5] -22.9% | [6] 4.15%

CCOC(=O)Nc1ccc(F)cc1F
inactive: [1] -62.1% | [2] -10.6% | [3] -2.75% | [4] -10.5% | [5] 8.65% | [6] 14.4%

O=C1/C(=N\O)C2CCC1C2 (stereo unspecified)
inactive: [1] -11.2% | [2] 0.75% | [3] 0.3% | [4] 2.5% | [5] -9.2% | [6] 0.85%

CN(C)CC1CC(O)C(CN(C)C)CC1O (stereo unspecified)
inactive: [1] -6.2% | [2] -13.4% | [3] -20.2% | [4] -6.15% | [5] -6.25% | [6] -8.95%

CC(C)SCCO
inactive: [1] -2.55% | [2] 10.2% | [3] 7.6% | [4] -9.65% | [5] -26.6% | [6] -13.4%

O=C1NC2(O)C(=O)c3ccccc3C2(O)N1 (stereo unspecified)
inactive: [1] -8.65% | [2] -10.2% | [3] -27.9% | [4] 5.8% | [5] -17.3% | [6] 0.55%

NC1=NN(c2ccccc2)C(=O)C1C(=O)CCC(=O)Nc1cccc(Cl)c1 (stereo unspecified)
inactive: [1] 9.9% | [2] -1.8% | [3] -11.4% | [4] 18.2% | [5] 5.35% | [6] 2.1%
